Our source for the outcome and Potency values is PubChem BioAssay AID2490 (National Center for Advancing Translational Sciences (NCATS), 2010).

Active and inactive are the calls of the source. The call rests on the fitted dose curve.

The target in this experiment is Thyroid hormone receptor beta (Homo sapiens) (UniProt P10828). Nature of the experiment: Secondary Confirmation Assay for Inhibitors of the Interaction of Thyroid Hormone Receptor and Steroid Receptor Coregulator 2, Texas Red Fluoroprobe. As to conditions: TRb LBD / Texas Red SRC2 peptide fluorescence polarization. The source says: NIH Molecular Libraries Probe Production Network [MLPCN] NIH Chemical Genomics Center [NCGC] MLPCN Grant: DK058080 Assay Provider: R. Kip Guy, St. Jude Children's Research Hospital NCGC Assay Overview: Thyroid receptor (TR) regulates many homeostatic processes including basal metabolism, cardiovascular function, body weight, and lipid trafficking. TR modulators are potential therapeutics for obesity and hyperlipidemias but current thyroid analogs have undesirable side effects, particularly cardiac stimulation. To identify inhibitors that specifically prevent the interaction of TR with the steroid receptor coregulator 2 (SRC2), a fluorescence polarization assay was screened (Arnold et al., 2006). This assay detects the interaction of the ligand-binding domain of human TRb with a Texas Red labeled SRC2 peptide, corresponding to a 20 amino acid region of the nuclear receptor interaction domain. Small molecule inhibitors that block the interaction of TR and SRC2 are detected by a decrease in fluorescence polarization.
Thyroid hormone receptor beta (Homo sapiens), sequence (P10828 whole entry, looked up, the tested form may be a part): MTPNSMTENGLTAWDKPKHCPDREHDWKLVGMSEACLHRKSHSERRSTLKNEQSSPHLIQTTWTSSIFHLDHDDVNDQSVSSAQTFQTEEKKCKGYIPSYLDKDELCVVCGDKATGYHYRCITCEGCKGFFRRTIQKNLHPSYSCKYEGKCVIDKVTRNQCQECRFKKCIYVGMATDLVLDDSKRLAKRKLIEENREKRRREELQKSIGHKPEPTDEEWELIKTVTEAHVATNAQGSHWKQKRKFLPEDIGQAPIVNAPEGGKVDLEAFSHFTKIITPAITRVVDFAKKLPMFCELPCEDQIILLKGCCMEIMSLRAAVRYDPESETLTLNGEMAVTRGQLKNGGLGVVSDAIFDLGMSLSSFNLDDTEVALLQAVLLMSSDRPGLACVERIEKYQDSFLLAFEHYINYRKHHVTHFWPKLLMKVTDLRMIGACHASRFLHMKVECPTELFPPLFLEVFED
NCGC Assay Protocol Summary: Twenty uL/well 0.6 uM TRb and 20 nM Texas Red labeled SRC2-2 in protein buffer (20mM Tris hydrochloride, pH 7.4, 100mM NaCl, 10% glycerol, 1mM EDTA, 0.01% NP-40, 1mM DTT, 1uM T3 and 4% DMSO) was dispensed into black solid 384-well plates (Costar 3710) using a Biomek FX (Beckman Coulter) liquid handling system. Following transfer of 260 nL compound (ranging from 7 nM to 130 uM), the plates were incubated 3 hr at ambient temperature. The plates were read by an Envision (Perkin Elmer) to detect fluorescence polarization of SRC2 Texas Red (555 nm excitation and 632 nm emission). Arnold, L. A.; Estebanez-Perpina, E.; Togashi, M.; Shelat, A.; Ocasio, C. A.; McReynolds, A. C.; Nguyen, P.; Baxter, J. D.; Fletterick, R. J.; Webb, P.; Guy, R. K. A high-throughput screening method to identify small molecule inhibitors of thyroid hormone receptor coactivator binding. Sci STKE 2006, p 13.
Background: Polarisation of emitted light reports the rotation of a fluorescent probe.
On to `Cc1cc(C(=O)OCC(=O)NC(=O)C2CCCCC2)ccc1[N+](=O)[O-]`, for which the call was inactive.
With `CC(OC(=O)c1ccc(S(C)(=O)=O)c([N+](=O)[O-])c1)C(=O)NC1C2CC3CC(C2)CC1C3` (stereo not given), the Potency was 1.4 µM (active).
Take `CS(=O)(=O)c1ccc(C(=O)OCC(=O)Nc2cc(C(F)(F)F)ccc2Cl)cc1[N+](=O)[O-]`: the molecule was called inactive.
With `CS(=O)(=O)c1ccc(C(=O)OCC(=O)N2CCN(c3ccccc3)CC2)cc1[N+](=O)[O-]`, the Potency is 24.7 µM (active).
As for `CS(=O)(=O)c1ccc(C(=O)OCC(=O)N2CCC(Cc3ccccc3)CC2)cc1[N+](=O)[O-]`, the Potency was 8.2 µM (active).
For the molecule `CS(=O)(=O)c1ccc(-c2nnc(-c3ccccc3)o2)cc1[N+](=O)[O-]`, the molecule was classed as inactive.
Take `CCCC1CCN(C(=O)COC(=O)c2ccc(S(C)(=O)=O)c([N+](=O)[O-])c2)CC1`: the Potency was 3.3 µM (active).
`C[S+](=O)([O-])c1ccc(C(=O)OCC(=O)N2CCNC(=O)C2)cc1[N+](=O)[O-]`: the molecule was called inactive.
For the molecule `O=C(COC(=O)c1ccc(Cl)c([N+](=O)[O-])c1)NC1C2CC3CC(C2)CC1C3` (stereo not given), the call was inactive.
As for `CS(=O)(=O)c1ccc(C(=O)OCC(=O)N2CCCc3ccccc32)cc1[N+](=O)[O-]`, the Potency was 2.3 µM (active).
As for `CCN1CCN(C(=O)COC(=O)c2ccc(S(C)(=O)=O)c([N+](=O)[O-])c2)C(C)C1` (stereo not given), the call was inactive.
Consider `CS(=O)(=O)c1ccc(-c2nnc(-c3ccccc3)s2)cc1[N+](=O)[O-]`, for which the molecule was classed as inactive.
The same measure, in the same setting: the same measure for `Cc1ccccc1NC(=O)COC(=O)c1ccc(S(C)(=O)=O)c([N+](=O)[O-])c1`: “inactive”.
As to `CC1CCN(C(=O)C(C)OC(=O)c2ccc(S(C)(=O)=O)c([N+](=O)[O-])c2)CC1` (stereo not given), the Potency is 6.4 µM (active).
On the same count and under the same terms, the value for `COc1cccc(CNC(=O)COC(=O)c2ccc(S(C)(=O)=O)c([N+](=O)[O-])c2)c1` was 64.6 µM (active).
With `CS(=O)(=O)c1ccc(C(=O)OCC(=O)N2CCCCC2)cc1[N+](=O)[O-]`, the Potency was 20.5 µM (active).
The same measure, in the same setting: the value for `CS(=O)(=O)c1ccc(C(=O)OCC(=O)NC(=O)C2CCCCC2)cc1[N+](=O)[O-]` was 1.4 µM (active).
In the case of `O=C(COC(=O)c1cccc([N+](=O)[O-])c1Cl)NC1C2CC3CC(C2)CC1C3` (stereo not given), the outcome was inactive.
As to `CS(=O)(=O)c1ccc(C(=O)OCC(=O)N2CCNc3ccccc32)cc1[N+](=O)[O-]`, the Potency was 1.1 µM (active).
In the case of `CCN1CCN(C(=O)COC(=O)c2ccc(S(C)(=O)=O)c([N+](=O)[O-])c2)CC1C` (stereo not given), the outcome was inactive.
Turning to `CS(=O)(=O)c1ccc(C(=O)OCC(=O)N2Cc3ccccc3C2)cc1[N+](=O)[O-]`, the Potency was 3 µM (active).
As for `O=C(COC(=O)c1cc([N+](=O)[O-])ccc1Cl)NC1C2CC3CC(C2)CC1C3` (stereo not given), the outcome was inactive.
Take `CN(C(=O)COC(=O)c1ccc(S(C)(=O)=O)c([N+](=O)[O-])c1)c1ccccc1`: the Potency is 1.6 µM (active).
With `CC(OC(=O)c1ccc(S(C)(=O)=O)c([N+](=O)[O-])c1)C(=O)NC12CC3CC(CC(C3)C1)C2` (stereo not given), the Potency was 2.1 µM (active).
Same read-out and setting: the value for `CS(=O)(=O)c1ccc(C(=O)NCC(=O)NC2C3CC4CC(C3)CC2C4)cc1[N+](=O)[O-]` (stereo not given) was 11.3 µM (active).
